Where a name gives a salt, the structure may show the parent alone. ± gives the standard deviation of the averaged measurements.
Key:
Experiment in all cases: growth (OD600 after 10 h); higher = more growth (less inhibition)
[1] = system: E. coli TESEC Alr+ wild-type control; conditions: compound 0.1 mM; raw OD600 reference: median of DMSO wells 0.241, cell-free background 0.041
Method: (§1)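 TESEC Mtb Alr E. coli, or the Alr+ wild-type control, in 384-well plates with Prestwick library compounds at 0.1 mM and 1% DMSO, across arabinose induction levels of 1E3 to 1E7 nM. Growth is read as OD600 after 10 h at 37 °C in triplicate biological replicates.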

[2] = system: E. coli TESEC Mtb Alr; conditions: compound 0.1 mM
Method: as §1

[3] = system: E. coli TESEC Mtb Asd; conditions: compound 0.1 mM
Method: (§2)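 TESEC E. coli strains in which the native enzyme is deleted and replaced by arabinose-inducible Mtb Asd, DapB, CysH or TrpD, each grown in its selective medium. Strains were screened against the Prestwick library at 0.1 mM and 1% DMSO in 384-well format at low and high arabinose induction. Growth is read as OD600 after 10 h in triplicate.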

[4] = system: E. coli TESEC Mtb DapB; conditions: compound 0.1 mM
Method: as §2

[5] = system: E. coli TESEC Alr+ wild-type control; conditions: compound 0.1 mM; raw OD600 reference: median of DMSO wells 0.49, cell-free background 0.052
Method: (§3)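 TESEC Mtb Alr E. coli (ΔaraC ΔtolC ΔentC Δalr ΔdadX, arabinose-inducible Mtb Alr) or the Alr+ wild-type control strain, grown in defined M9-fructose medium without D-alanine in 96-well plates with Prestwick library compounds at 0.1 mM and 1% DMSO. Low Alr induction is 0.1 µM arabinose and high induction is 10 mM arabinose.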

[6] = system: E. coli TESEC Mtb Alr; conditions: compound 0.1 mM; remark: listed apart in the source
Method: as §3

[7] = arabinose 1000 nM, raw OD600 reference: median of DMSO wells 0.294, cell-free background 0.041
[8] = arabinose 10000 nM, raw OD600 reference: median of DMSO wells 0.264, cell-free background 0.041
[9] = arabinose 100000 nM, raw OD600 reference: median of DMSO wells 0.201, cell-free background 0.041
[10] = arabinose 1000000 nM, raw OD600 reference: median of DMSO wells 0.193, cell-free background 0.041
[11] = arabinose 10000000 nM, raw OD600 reference: median of DMSO wells 0.146, cell-free background 0.041
[12] = arabinose induction (level): High, raw OD600 reference: median of DMSO wells 0.331, cell-free background 0.041
[13] = arabinose induction (level): Low, raw OD600 reference: median of DMSO wells 0.417, cell-free background 0.041
[14] = arabinose induction (level): High, raw OD600 reference: median of DMSO wells […], cell-free background 0.041
[15] = arabinose induction (level): Low, raw OD600 reference: median of DMSO wells 0.227, cell-free background 0.041
[16] = arabinose 100 nM, raw OD600 reference: median of DMSO wells 0.413, cell-free background 0.052
[17] = arabinose 10000000 nM, raw OD600 reference: median of DMSO wells […], cell-free background 0.052

Structure (SMILES) | growth [1] | growth [2, 7] | growth [2, 8] | growth [2, 9] | growth [2, 10] | growth [2, 11] | growth [3, 12] | growth [3, 13] | growth [4, 14] | growth [4, 15] | growth [5] | growth [6, 16] | growth [6, 17]
O=C(O)COC(=O)Cc1ccccc1Nc1c(Cl)cccc1Cl [Aceclofenac] | 0.154 ± 0.0035 | 0.205 ± 0.019 | 0.223 ± 0.015 | 0.12 ± 0.007 | 0.141 ± 0.0064 | 0.132 ± 0.012 | 0.205 ± 0.026 | 0.263 ± 0.011 | 0.156 ± 0.0075 | 0.176 ± 0.028 | 0.424 ± 0.0057 | 0.352 ± 0.034 | 0.244 ± 0.015
C=C1/C(=C\C=C2/CCC[C@]3(C)[C@@H]([C@H](C)/C=C/[C@@H](O)C4CC4)CC[C@@H]23)C[C@@H](O)C[C@@H]1O [Calcipotriene] | 0.0539 ± 0.0078 | 0.0502 ± 0.0045 | 0.0544 ± 0.0042 | 0.0504 ± 0.0018 | 0.0524 ± 0.0013 | 0.056 ± 0.0013 | 0.0646 ± 0.0023 | 0.0613 ± 0.0049 | 0.158 ± 0.078 | 0.0652 ± 0.0025 | 0.0607 ± 0.0046 | 0.234 ± 0.12 | 0.0671 ± 0.0016
Nc1ccc(S(=O)(=O)Nc2ccccn2)cc1 [Sulfapyridine] | 0.239 ± 0.0046 | 0.295 ± 0.018 | 0.261 ± 0.0053 | 0.219 ± 0.0099 | 0.174 ± 0.0063 | 0.141 ± 0.0049 | 0.354 ± 0.035 | 0.412 ± 0.015 | 0.188 ± 0.02 | 0.215 ± 0.041 | 0.449 ± 0.0039 | 0.405 ± 0.013 | 0.325 ± 0.0082
CC1(C)S[C@@H]2[C@H](NC(=O)[C@H](C(=O)O)c3ccsc3)C(=O)N2[C@H]1C(=O)O [Ticarcillin sodium] | 0.256 ± 0.0056 | 0.296 ± 0.0051 | 0.28 ± 0.0035 | 0.2 ± 0.031 | 0.226 ± 0.0051 | 0.142 ± 0.0031 | 0.331 ± 0.056 | 0.305 ± 0.0068 | 0.178 ± 0.0019 | 0.196 ± 0.019 | 0.577 ± 0.095 | 0.419 ± 0.0051 | 0.354 ± 0.0093
Cc1ccc(/C(=C\CN2CCCC2)c2ccccn2)cc1 [Triprolidine hydrochloride] | 0.223 ± 0.0078 | 0.27 ± 0.014 | 0.257 ± 0.0035 | 0.213 ± 0.017 | 0.176 ± 0.0043 | 0.141 ± 0.005 | 0.264 ± 0.029 | 0.427 ± 0.05 | 0.165 ± 0.0066 | 0.214 ± 0.055 | 0.464 ± 0.026 | 0.41 ± 0.0077 | 0.368 ± 0.019
CCCCC(=O)O[C@H]1CC[C@H]2[C@@H]3CCc4cc(O)ccc4[C@H]3CC[C@]12C [Estradiol Valerate] | 0.252 ± 0.004 | 0.307 ± 0.0067 | 0.285 ± 0.0065 | 0.215 ± 0.016 | 0.221 ± 0.021 | 0.13 ± 0.0034 | 0.404 ± 0.031 | 0.396 ± 0.048 | 0.193 ± 0.0052 | 0.207 ± 0.0061 | 0.48 ± 0.071 | 0.436 ± 0.018 | 0.38 ± 0.0047
O=C1c2cccc3c2[C@H](CCC3)CN1[C@@H]1CN2CCC1CC2 [Palonosetron hydrochloride] | 0.212 ± 0.017 | 0.281 ± 0.0041 | 0.263 ± 0.013 | 0.177 ± 0.01 | 0.165 ± 0.0085 | 0.151 ± 0.0037 | 0.267 ± 0.049 | 0.279 ± 0.045 | 0.198 ± 0.0067 | 0.235 ± 0.02 | 0.601 ± 0.042 | 0.417 ± 0.011 | 0.307 ± 0.022
Clc1ccccc1C(c1ccccc1)(c1ccccc1)n1ccnc1 [Clotrimazole] | 0.03967 ± 0.00012 | 0.04147 ± 0.00015 | 0.0452 ± 0.00099 | 0.0437 ± 0.0032 | 0.0467 ± 0.00068 | 0.0448 ± 0.0032 | 0.0468 ± 0.00044 | 0.0472 ± 0.0021 | 0.0469 ± 0.0008 | 0.0488 ± 0.0015 | 0.0507 ± 0.0011 | 0.07627 ± 0.0006 | 0.0569 ± 0.00059
CC[C@H](C)C(=O)O[C@H]1CCC=C2C=C[C@H](C)[C@H](CC[C@@H]3C[C@@H](O)CC(=O)O3)[C@H]21 [Mevastatin] | 0.15 ± 0.0081 | 0.152 ± 0.1 | 0.166 ± 0.08 | 0.134 ± 0.0032 | 0.0515 ± 0.0016 | 0.0677 ± 0.0034 | 0.135 ± 0.036 | 0.148 ± 0.012 | 0.171 ± 0.054 | 0.134 ± 0.0085 | 0.41 ± 0.019 | 0.406 ± 0.021 | 0.214 ± 0.028
CN(CCCN1c2ccccc2CCc2ccccc21)CC(=O)c1ccc(Cl)cc1 [Lofepramine] | 0.133 ± 0.0019 | 0.199 ± 0.0064 | 0.127 ± 0.0072 | 0.194 ± 0.0099 | 0.0713 ± 0.0042 | 0.159 ± 0.0095 | 0.27 ± 0.062 | 0.196 ± 0.025 | 0.23 ± 0.064 | 0.227 ± 0.017 | 0.343 ± 0.013 | 0.4242 ± 0.0042 | 0.202 ± 0.017
COc1ccc(CC2c3cc(OC)c(OC)cc3CC[N+]2(C)CCC(=O)OCCCCCOC(=O)CC[N+]2(C)CCc3cc(OC)c(OC)cc3C2Cc2ccc(OC)c(OC)c2)cc1OC (stereo unspecified) [Atracurium besylate] | 0.177 ± 0.0075 | 0.271 ± 0.013 | 0.25 ± 0.011 | 0.174 ± 0.014 | 0.127 ± 0.0067 | 0.137 ± 0.006 | 0.283 ± 0.059 | 0.398 ± 0.037 | 0.171 ± 0.017 | 0.218 ± 0.05 | 0.431 ± 0.027 | 0.416 ± 0.014 | 0.336 ± 0.06
CN1CCN(c2c(F)cc3c(=O)c(C(=O)O)cn4c3c2SCC4)CC1 [Rufloxacin] | 0.04323 ± 0.00015 | 0.0429 ± 0.001 | 0.03973 ± 0.00031 | 0.04207 ± 0.00031 | 0.03957 ± 0.00025 | 0.0429 ± 0.0015 | 0.04973 ± 0.00045 | 0.0499 ± 0.0012 | 0.0507 ± 0.00094 | 0.0509 ± 0.0014 | 0.0549 ± 0.00072 | 0.0582 ± 0.0019 | 0.05197 ± 0.00051

Source: the supplement of paper PMC9262897, “Low-cost anti-mycobacterial drug discovery using engineered E. coli” (Nature Communications, 2022)
